Shown is part of a subset that was picked to be rich in hits.
Dicer inh: blocks human Dicer maturation of pre-miR-21. AID 1347074. z-score at 25 µM. cat-ELCCA pre-miR-21 Dicer processing, chemiluminescence; hits give high values. Q9UPY3. 6% of 47,000 active; in the data active = z-score above about 3, passing the limit was not always enough;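 also: plate controls were vehicle for no effect and no enzyme for full effect; higher signal means more uncleaved substrate so more Dicer inhibition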
Numbers without * were called inactive.

SMILES | Dicer inh
N#Cc1c(F)ccc(NC(=O)Nc2ccccc2)c1F | 0.45
O=C(Nc1ccc(Cl)cc1)Nc1ccc(Br)c2cccnc12 | -1
Cc1cc(-c2cccs2)c2c(n1)sc1c(O)cc(=O)[nH]c12 | -1.6
O=C(Nc1ccc(F)cc1)Nc1nc(-c2ccc(F)c(F)c2)cs1 | 3*
Cc1ccc2oc3c(c(=O)c2c1)C(c1ccccc1)N(Cc1ccc2c(c1)OCO2)C3=O (configuration not stated) | 0.88
CCOc1ccc(C2c3c(oc4ccccc4c3=O)C(=O)N2c2nnc(C)s2)cc1 (configuration not stated) | -1.2
OC1CCN(C(=S)Nc2cccc(C(F)(F)F)c2)CC1 | -0.18
Cc1ccc(Oc2ncccc2NS(=O)(=O)c2cn(C)c(C)n2)c2c1CCC2 | 0.75
CC(C)(C)c1ccc(OC(=O)c2ccco2)cc1 | 0.7
CCOC(=O)c1oc2nc(-c3ccc(Cl)cc3)cc(-c3ccccc3)c2c1N | -3.5
CC(C)CCNc1ncnc2c1sc1nc3c(cc12)COC(C)(C)C3 | 0.51
COc1ccc2c(c1)CCc1sc(NC(=O)c3ccco3)nc1-2 | 3.1*
Cn1c(-c2ccc(Cl)cc2)cnc1NCc1cccc(F)c1 | 2.4
COc1cccc(OCC(O)CNC(C)(C)CC(C)(C)C)c1 (configuration not stated) | -0.04
CCOC(=O)C1=C(C)N(C(C)=O)C(SC)=NC1c1ccccc1 (configuration not stated) | 0.32
CCCCCCCNC1CC(=O)N(c2ccc(F)cc2)C1=O (configuration not stated) | 3.9*
O=C(CCC1CCCC1)N1CCN(S(=O)(=O)c2ccc3ccccc3c2)CC1 | 3.1*
CC(C)(C)c1cc(C(C)(C)C)n(-c2ccc(N3C(=O)COCC3=O)cc2)n1 | -0.08
CC(C)n1c(Oc2ccc(F)cc2)nc2c1c(=O)n(C)c(=O)n2C | 0.6
CC1CCN(C(=O)CN2C(=O)C(=O)c3ccccc32)CC1 | 1.5
Cc1ccc(S(=O)(=O)Nc2cc(C)c(O)c(Cl)c2)cc1 | 0.77
Oc1ccc2ncccc2c1C(Nc1ccccn1)c1ccccc1F (configuration not stated) | 1.4
CCOC(=O)/C(C#N)=C/c1ccc([N+](=O)[O-])s1 | -0.25
Cc1c(-c2cc(N3C(=O)c4ccccc4C3=O)n(C)n2)sc2ccc(Cl)cc12 | -1.1
CCCn1c(=O)c(/C(N)=N/OC(=O)Nc2ccc(OC(F)(F)F)cc2)nn(-c2ccccc2)c1=O | -0.85
SMILES | Dicer inh
O=C(O)CCC(=O)NCC(=O)c1ccccc1 | 0.11
O=C(NCc1cccs1)C1CC(c2c(F)cccc2Cl)=NO1 (configuration not stated) | -2.2
CCOC(=O)C(=Cc1cc(C)c(C)o1)C(=O)OCC | 0.15
Cc1ccc(-c2nnnn2-c2ccccc2C(F)(F)F)cc1 | -0.51
O=C(/C(=N\N=C\c1ccc(Cl)cc1)c1ccccc1)c1ccccc1 | -1.2
COc1ccc(Cl)cc1NC(=O)CSCC(=O)O | 2.2
Cc1nc2ccc(Cc3ccc4nc(C)[nH]c4c3)cc2[nH]1 | 5*
CCc1nnc2sc(-c3cc(C)nc4ccccc34)nn12 | -1.1
COC(=O)c1scc(S(=O)(=O)Cc2cccs2)c1N/N=C(\C#N)S(=O)(=O)c1cccs1 | 6
COC(=O)CO/N=C/c1ccc(Cl)cc1Cl | -0.09
CCCS(=O)(=O)c1c(S(=O)(=O)CCC)c2ccccn2c1C(=O)OC | 0.22
Clc1ccc(Sc2c(-c3ccccc3)nc3sccn23)cc1 | 0.4
O=S(=O)(c1ccc(Cl)cc1)N1CCc2sccc2C1c1ccc(Cl)cc1 (configuration not stated) | -0.14
CC1=C(C(=O)Nc2cccc(F)c2)C(c2ccccn2)C2=C(CC(C)(C)CC2=O)N1 (configuration not stated) | 2.2
O=C(Cn1nnc2sc3c(c2c1=O)CCCC3)Nc1ccccc1F | 1.5
Nc1nonc1-c1nc2ccccc2n1CC(=O)Nc1ccc(F)cc1 | -1
O=C(Nc1ccc(Cl)cc1)N1CCCc2ccccc21 | 4.3*
CCc1c(O)c2ccccc2n(-c2ccccc2)c1=O | 2.8
Cn1c(=O)c(I)c(O)c2ccccc21 | 5.3*
CCc1nc(SCC(N)=O)n[nH]1 | -1.1
Cc1c(C)c(NC(=O)/C=C/C(=O)O)c(C)c(C)c1NC(=O)/C=C/C(=O)O | 3.5*
CC1=NN(c2ccc(C)cc2)C(=O)/C1=C/N(C)C | -7.6
O=S(=O)(Nc1ccc(OCc2ccccc2)cc1)c1ccc2c(c1)OCCO2 | 3.4*
O=C(Nc1ccc(F)cc1F)c1ccc2ncccc2c1 | 1.1
CC(C)c1ccc(NC2(C#N)CCCCC2)cc1 | 1.4
SMILES | Dicer inh
CCOC(=O)c1cnn2c(C(F)F)cc(-c3ccc(C)cc3)nc12 | 3.5*
COC(=O)c1c(C)n(S(C)(=O)=O)c2ccc(N(C(=O)c3ccco3)S(C)(=O)=O)cc12 | -0.07
COc1ccc(C2CC(=O)NN2)cc1OC1CCCC1 (configuration not stated) | -4.2
c1ccc2c(c1)NC(c1ccc3c(c1)CCO3)n1cccc1-2 (configuration not stated) | 3.4*
Nc1cccc(F)c1CNCC(O)COc1ccc(Cl)c(Cl)c1 (configuration not stated) | -0.32
CC(c1ccccc1)n1c(OC(=O)N(C)C)nnc1SCC(=O)c1ccc2c(c1)OCCO2 (configuration not stated) | 3.6*
O=C(/C(=C/Nc1cc(C(F)(F)F)cc(C(F)(F)F)c1)[N+](=O)[O-])c1ccc(Cl)c(Cl)c1 | 0.18
Nc1cccc(C(=O)CC2(O)C(=O)Nc3ccc(Br)cc32)c1 (configuration not stated) | -0.57
CC1(C)CC(N2CCCCC2)=CC(=S)S1 | 0.21
FC(F)(F)c1ccc2nsnc2c1 | 2.8
O=S(=O)(c1ccc(Cl)cc1)n1ccc(-c2cnc3cc(Cl)c(Cl)cc3n2)c1 | 0.05
CCOC(=O)c1cc2cc(OCc3ccccc3)ccc2[nH]1 | -0.59
OCCSc1nc2ccccc2n1Cc1ccccc1 | -0.6
COCCOC(=O)C1=C(C)NC2=C(C(=O)CC(C)(C)C2)C1c1cc(OC)ccc1OC (configuration not stated) | -0.94
O=C1OC(c2ccccc2)(c2ccccc2)c2ccccc21 | -0.69
O=C(CCn1nnc(-c2cccc(Cl)c2Cl)n1)NNC(=S)Nc1ccc(Cl)c(Cl)c1 | 9.4*
COc1ccc(CC2CCC(=O)CC2)cc1 | -1.3
CN(C)CCCN1C(=O)C(O)=C(C(=O)c2ccco2)C1c1ccc(Cl)cc1 (configuration not stated) | -0.88
Cc1ccc(C)n1CCn1c(C)ccc1C | -0.54
Cc1n[nH]c(=O)nc1NCC1CCCO1 (configuration not stated) | 5.8*
CC1=C(C(=O)OC2CCCCC2)C(c2ccccc2)C2=C(CC(C)(C)CC2=O)N1 (configuration not stated) | -0.17
Cc1nc(N2CCN(c3ccccc3)CC2)nc2c1C(=O)CC(C)C2 (configuration not stated) | 0.21
Cc1ccc2cc(-c3noc(-c4cccnc4)n3)c(=O)[nH]c2c1 | -0.55
COc1ccc(-n2cnc3ccccc3c2=O)cc1 | 0.4
COc1ccc(-c2cc(OC(=O)c3ccccc3C)c3c(C)oc(C)c3c(=O)c2)cc1 | 6.7*
O=C(Nc1ccc(Cl)cc1)Nc1nc(-c2cc(Cl)c(Cl)s2)cs1 | 1.5
CS(=O)(=O)c1ccc(C(=O)O)s1 | 0.5
COc1ccc(C2C3CSc4ccccc4C3=NN2c2ccccc2)cc1 (configuration not stated) | -0.66
O=C(CSC1=NCCc2ccccc21)c1ccc(Cl)cc1 | -4.5
CCOC(=O)c1c(NC(C)=O)sc2c(O)c(Sc3ccccc3)ccc12 | 4.1*
